N-glyco inh = N-linked glycosylation inhibition. reporter increase, % at 12.5 µM. 0.23% of 360,000 active. D54 ERlucT glycosylation luciferase reporter, 24 h; percent of 100 nM tunicamycin response. AID 588692;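 active = mean luciferase reporter signal, scaled so untreated is 0 and the glycosylation-blocking control 100, at or above a set limit in every replicate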;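 note: luciferase carries N-glycosylation sites so blocking glycosylation raises the light; 0% = median of neutral control wells and 100% = median of 100 nM tunicamycin wells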
ARNT TACC3 PPI = ARNT/TACC3 interaction disruption; AlphaScreen His-ARNT PAS-B/GST-TACC3 binding, luminescence; TACC3 fragment carries E629A point mutation; AID 623870; inhibition, % at 9.99 µM; Q9Y6A5; 0.66% of 390,000 active;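 active = mean inhibition of replicates at least 50% and at least half of replicates each reaching 50%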;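 note: 0% = complete ARNT plus TACC3 wells and 100% = ARNT alone without TACC3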
H9c2 protect = myocardial damage modulation in H9c2 cells. 0.63% of 360,000 active. protection from H2O2 cell death, % at 20 µM. H9c2 cardiomyocytes, H2O2 injury protection, ATPLite, 2 h. AID 588492;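 active = compounds giving at least 50% protection of heart cells from peroxide-induced death in the single-dose screen, raw or plate-pattern-corrected value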;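 note: 0% = DMSO wells with peroxide and 100% = DMSO wells without peroxide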
aDG glyco act = increases alpha dystroglycan glycosylation; activation, % at 10 µM; Pro5-aDG cells, alpha-DG glycosylation AlphaScreen (IIH6); 0% Pro5, 100% B10-LARGE cell signal; 0.22% of 360,000 active;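 active = activation of at least 8% versus controls, or a plate z-score of at least 8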;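 note: Pro5 are CHO cells carrying HIG-tagged alpha-DG that lacks glycosylation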
Vif inh = inhibitors of HIV Vif | 0.35% of 340,000 active | AID 602346 | inhibition, % at 7.49 µM | HEK293T cells, Vif self-association by quenched fluorescence, imaging, 24 h; in the data active = inhibition above about 50%, passing the limit was not always enough
Active calls of the source: *. Shown are actives, neighbours in structure and some others; about 1.7% of the full set was active somewhere.

Screening CCCCC[n+]1ccn(C2=C([O-])c3ccccc3C(=O)/C2=N\S(=O)(=O)c2ccc(Br)cc2)c1 returned N-glyco inh -10, ARNT TACC3 PPI -23, H9c2 protect -10, aDG glyco act 5.8* and Vif inh -5.
Screening CCOc1ccc(NC(=O)CSc2ccc(-c3ccccn3)nn2)cc1 returned N-glyco inh -1, ARNT TACC3 PPI 26*, H9c2 protect 5, aDG glyco act 1 and Vif inh 2.
O=C(CSc1cccc2cccnc12)N/N=C/c1ccc(F)cc1 was read as N-glyco inh 0, ARNT TACC3 PPI 44, H9c2 protect -10, aDG glyco act 0 and Vif inh -2.
`CCN1CCN(C(CNS(=O)(=O)c2ccc(C)cc2)c2cccnc2)CC1` (configuration not stated) gave N-glyco inh 1, ARNT TACC3 PPI 0, H9c2 protect -2, aDG glyco act 0 and Vif inh 53*.
COC(=O)C[C@H]1CC[C@H]2[C@@H](COc3ccc(NC(=O)Nc4ccc(C)cc4)cc3C(=O)N2C)O1 was read as ARNT TACC3 PPI -7.
`COc1ccc(S(=O)(=O)Nc2ccc3c(c2)CC(=O)N([C@@H](C)CO)C[C@@H](C)[C@H](CN(C)C(=O)NC2CCCCC2)O3)cc1` gave ARNT TACC3 PPI 3.
For c1ccc(-c2nc(N3CCCCCC3)c3ccccc3n2)nc1 the results were N-glyco inh -3, ARNT TACC3 PPI 76*, H9c2 protect 24, aDG glyco act 0 and Vif inh -9.
For COc1cc(C(=O)N/N=C(\C)c2ccc3c(c2)OCO3)cc(OC)c1OC the results were N-glyco inh 34*, ARNT TACC3 PPI -23, H9c2 protect -3, aDG glyco act 0 and Vif inh 2.
Screening Cc1ccc(NC(=O)CSC(C)C(=O)OCc2cc(=O)oc3cc(O)ccc23)cc1 (configuration not stated) returned N-glyco inh 1, H9c2 protect 67*, aDG glyco act 0 and Vif inh 7.
`CN(C)C(=O)c1ccc(-c2n[nH]c(=O)c3ccccc23)cc1` gave N-glyco inh -2, ARNT TACC3 PPI -7, H9c2 protect 62*, aDG glyco act 0 and Vif inh 0.
`O=C(Cc1ccncc1)Nc1ccc2c(c1)[C@@H]1C[C@H](CC(=O)NC3CCCCC3)O[C@@H](CO)[C@@H]1O2` gave ARNT TACC3 PPI -7.
O=C(C[C@H]1C[C@H]2c3cc(NC(=O)CC4CC4)ccc3O[C@H]2[C@H](CO)O1)NCc1cccnc1 was read as ARNT TACC3 PPI -5.
For COc1ccc(CC(=O)N(Cc2ccccc2)c2ccc(C)cc2)cc1OC the results were N-glyco inh 31*, ARNT TACC3 PPI -1, H9c2 protect 9, aDG glyco act 0 and Vif inh -5.
Cc1cc(C(=O)NCC(=O)O)c(C)o1 was read as N-glyco inh 1, ARNT TACC3 PPI -1, H9c2 protect 7, aDG glyco act 0 and Vif inh 115*.
Screening CN(C)c1ccc(C=c2c3cc(O)ccc3n3c2cc(-c2ccccc2)[n+]3C)cc1 returned N-glyco inh 19, ARNT TACC3 PPI 60*, H9c2 protect -18, aDG glyco act -1 and Vif inh -15.
Screening CO[C@@H]1CN(C)C(=O)c2ccc(NC(=O)c3cc(C)on3)cc2OC[C@H](C)N(C(=O)C2CC2)C[C@@H]1C returned ARNT TACC3 PPI -6.
`COc1cc(C2C(C#N)=C(N)Oc3cc(N)ccc32)cc(OC)c1OC` (configuration not stated) gave N-glyco inh 32*, ARNT TACC3 PPI -1, H9c2 protect 7, aDG glyco act 0 and Vif inh 26.
Screening O=C(Cn1[nH]c(=O)c2ccccc2c1=O)OCC(=O)c1ccc(F)cc1 returned N-glyco inh -1, ARNT TACC3 PPI 2, H9c2 protect 31, aDG glyco act 0 and Vif inh 8.
`Cc1ccccc1-c1ccc2c(c1)O[C@@H](CN(C)CC1CC1)[C@@H](C)CN([C@@H](C)CO)S2(=O)=O` gave ARNT TACC3 PPI 14.
`CC(C)C#Cc1cnc2c(c1)C(=O)N([C@H](C)CO)C[C@@H](C)[C@H](CN(C)C(=O)CC1CC1)O2` gave ARNT TACC3 PPI 30.
`C[C@@H]1CN([C@@H](C)CO)C(=O)c2cc(C#C[C@@H](C)O)cnc2O[C@@H]1CN(C)C(=O)CC1CC1` gave ARNT TACC3 PPI -3.
CN(c1ccccc1)c1ccc(/C=C/[N+](=O)[O-])cc1 was read as N-glyco inh -20, ARNT TACC3 PPI 0, H9c2 protect -19, aDG glyco act -1 and Vif inh 0.
`Cc1cc(C)c(C)c(S(=O)(=O)N2CCC(C(=O)NNC(=O)c3ccccc3O)CC2)c1C` gave N-glyco inh -7, ARNT TACC3 PPI 10, H9c2 protect 66*, aDG glyco act 0 and Vif inh 10.
Cc1ccc(S(=O)(=O)N2CCCOC2CNC(=O)C(=O)NCCCn2ccnc2)cc1 (configuration not stated) was read as N-glyco inh -1, ARNT TACC3 PPI 78*, H9c2 protect 0, aDG glyco act 0 and Vif inh -1.
`COc1cccc(-c2nnc3sc(-c4ccccn4)nn23)c1` gave N-glyco inh 1, ARNT TACC3 PPI 32, H9c2 protect 88*, aDG glyco act 0 and Vif inh 15.
For Cc1ccc2c(c1)c1nnc(SCC(=O)N3CCCc4ccccc43)nc1n2CC(=O)O the results were N-glyco inh 3, ARNT TACC3 PPI 67*, H9c2 protect -1, aDG glyco act 0 and Vif inh -2.
CC(C)(C)c1nnc(N/N=C/c2ccccc2)n(N)c1=O was read as N-glyco inh -4, ARNT TACC3 PPI 21, H9c2 protect 8, aDG glyco act 0 and Vif inh -2.
For COc1ccc(OC)c(-c2nnc3n2N=C(c2ccc(OC)c(OC4CCCC4)c2)CS3)c1 the results were N-glyco inh 30*, H9c2 protect 6 and aDG glyco act 0.
For CCCC(=O)Nc1ccc2c(c1)C(=O)N(C)C[C@H](OC)[C@H](C)CN(C(=O)CN(C)C)[C@@H](C)CO2 the results were ARNT TACC3 PPI -6.
CNC[C@@H]1OCCCC[C@@H](C)Oc2ccc(NC(=O)c3ccncc3)cc2C(=O)N([C@@H](C)CO)C[C@H]1C was read as ARNT TACC3 PPI 5.
Screening Nc1ccc(O)c2c1C(=O)c1ccccc1C2=O returned N-glyco inh 6, ARNT TACC3 PPI 42, H9c2 protect -3, aDG glyco act 0 and Vif inh -15.
Screening COc1ccc(Cl)c2c1[nH]c1nc(SCc3ccccn3)nnc12 returned N-glyco inh -1, ARNT TACC3 PPI 4, H9c2 protect 64*, aDG glyco act 1 and Vif inh -11.
Screening C[C@@H]1CCCCO[C@H](CN(C)C(=O)Nc2cccc3ccccc23)[C@@H](C)CN([C@@H](C)CO)C(=O)c2cc(NC(=O)C3CCCCC3)ccc2O1 returned ARNT TACC3 PPI 2.
C[C@@H]1CN([C@@H](C)CO)C(=O)c2cc(C#C[C@@H](C)O)cnc2O[C@H]1CN(C)C(=O)c1ccc(F)cc1 was read as ARNT TACC3 PPI -7.
